# Screening results (PubChem BioAssay)
# In the library only some 6.8% were active in any assay of this set; here they are far more common.
# PMK inhibit: S. pneumoniae PMK inhibitors, primary screen, biochemical, mevalonate pathway, pilot trial included. purified PMK, PK/LDH-coupled NADH absorbance 340 nm. inhibition, % at 10 µM. 0.49% of 65,000 active. AID 539, 2006;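 active = top-ranked compounds by inhibition in the single 10 µM screen, taking a fixed number of the strongest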;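 note: 0% = full reaction with DMSO carrier and 100% = background rate without enzyme reaction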
# DPM-DC inhibit: S. pneumoniae DPM-DC inhibitors, primary screen, biochemical, PK/LDH-coupled NADH fluorescence; diphosphomevalonate decarboxylase (Streptococcus pneumoniae D39); purified DPM-DC; calls only at 10 µM; 0.49% of 65,000 active;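 active = the 320 compounds with the highest percent inhibition in the single-dose primary screen, excluding strongly autofluorescent ones, cut at about 32% in these data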;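 note: kinetic rate of NADH fluorescence loss reporting ADP formed by the decarboxylase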
# Autofluor 339: intrinsic fluorescence of library compounds, ex339/em460 – biochemical, MLSMR library, data from DPM-DC assay, artefact control, profiling panel; compound autofluorescence, ex339/em460 nm, NADH buffer; active compounds read high; 1 = no-compound wells, NADH background; fluorescence fold increase at 10 µM; 5.5% of 65,000 active;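 active = at 10 µM, mean starting fluorescence two-fold or more over control wells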;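 note: signal is the first read of a kinetic run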
# Spn MK inh: S. pneumoniae MK inhibitors, primary screen, biochemical, PK/LDH-coupled NADH absorbance | mevalonate kinase [Streptococcus pneumoniae D39] | purified MK, PK/LDH-coupled NADH absorbance 340 nm | inhibition, % at 10 µM | 0.48% of 65,000 active | AID 555, 2006;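 active = ranked among the strongest by inhibition in the single 10 µM screen, a fixed top-ranked set picked for dose follow-up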
# NADH coupling: inhibitors of PK/LDH coupling enzymes, profiling panel, artefact control, biochemical, MLSMR library; coupled PK/LDH NADH assays, four targets; IC50, µM (top dose mostly 10 µM), inactives show at the highest dose inhibition; 0.02% of 65,000 active;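 active = single-dose screening hits from any of four coupled enzyme assays that gave an IC50 when retested across doses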;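 note: the DPM-DC format reads NADH fluorescence rather than 340 nm absorbance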
# A340 absorber: compound light absorbance at 340 nm, profiling panel, artefact control, biochemical, MLSMR library, data from PS, PMK, MK assays | fold change at 10 µM | 65,000 tested, under 10 active | compound absorbance at 340 nm, fold over control;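 active = at 10 µM dose, initial 340 nm absorbance at least 2 fold that of control wells; inactive = change under 2 fold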;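 note: initial absorbance extrapolated from kinetic A340 decline of NADH oxidation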
# Active calls of the source: *; i = inactive; / = not tested or not shown; + = active, no number.
SMILES,PMK inhibit,DPM-DC inhibit,Autofluor 339,Spn MK inh,NADH coupling,A340 absorber
O=S1(=O)CCC(SCc2nc3sccn3c2Br)C1 (stereo not drawn),6,i,1.1,5,4%,1
COc1ccc(-c2csc(NCc3ccco3)n2)cc1C,7,i,1.1,12,6%,1
Fc1ccccc1OCCCN1CCOCC1,0,i,1.1,52*,17%,1.1
CC12CCC(=O)N1c1c(sc3nc(N4CCOCC4)c4c(c13)CCCC4)C(=O)N2 (stereo not drawn),3,/,2.4*,5,4%,1.1
N#CCSc1n[nH]c2nc3c(c(=O)n12)C1(CCCC1)Cc1ccccc1-3,0,/,2.2*,8,4%,1.1
N#Cc1nc(-c2ccco2)oc1N1CCCC1,13,/,3.9*,14,14%,1.1
N#Cc1nc(-c2ccccc2F)oc1NCc1cccc2c1OCO2,0,i,1.7,4,1%,1
Clc1ccc(N2CCN(c3ncnc4c3oc3ccccc34)CC2)cc1,9,/,3.7*,5,7%,1.1
CCc1ccc2[nH]c(=O)c(CN(Cc3ccccc3OC)Cc3nnnn3Cc3ccco3)cc2c1,1,i,1.2,4,2%,1
CC1=C(C(=O)Nc2cccc(C)n2)C(c2ccc3c(c2)OCO3)C2=C(CC(c3ccco3)CC2=O)N1 (stereo not drawn),3,i,2.3*,1,7%,1.1
COc1ccc(CN2CCN(C(=O)CN3C(=O)C4C5C=CC(C5)C4C3=O)CC2)c(OC)c1OC (stereo not drawn),19,i,1.1,7,9%,0.98
CCOc1c(C)cc(-c2ncccc2O)cc1C,2,i,3.8*,11,14%,1.1
COc1ccc(CN2CCC(C(=O)N3CCN(c4ccccc4F)CC3)CC2)cc1OC,0,i,1.1,52*,17%,1.1
Cc1sc2ncnc(N[C@@H](CCC(=O)O)C(=O)O)c2c1C,5,i,1.1,11,6%,1
C=CCOc1nc(N(C)C)nc(N(C)C)n1,0,i,1.1,5,2%,0.99
Cc1cccc(C)c1NC(=O)C(c1ccccc1)N1CCN(C(=O)c2ccco2)CC1 (stereo not drawn),18,+,1.1,0,29%,0.99
COC(=O)c1c(NC(=O)c2ccc(C)o2)sc2c1CCCCC2,4,/,3.7*,13,9%,1.1
c1cc(-c2nnc(-c3ccncc3)o2)ccn1,0,i,1.1,7,2%,1
Cc1nc2n(n1)C(c1ccccc1)C1=C(CC(c3ccco3)CC1=O)N2 (stereo not drawn),0,i,1.6,0,0%,1.1
CC1(C)CC(=O)C2=C(C1)N(CCN1CCOCC1)C1=C(C(=O)CC(C)(C)C1)C2c1cccc(F)c1,3,/,4.8*,2,3%,1
Cc1nn(-c2ccccc2)c2sc(C(=O)OCN3C(=O)c4ccccc4C3=O)cc12,12,i,1.2,11,8%,1.1
CCCCn1c(SCC2CCCCO2)nc2cc(S(N)(=O)=O)ccc21 (stereo not drawn),16,i,1.1,0,5%,1
COc1ccc(-c2cc(C(F)(F)F)n3ncc(C(=O)NCC4CCCO4)c3n2)cc1OC (stereo not drawn),0,i,1.7,0,3%,1.1
CCOc1ccc(CN2CCN(c3cc(C)nc4c5c(C)cc(C)nc5nn34)CC2)cc1,4,/,3.1*,6,2%,1
COc1ccc(CCNC(=O)CSc2nc(-c3ccco3)cc(C(F)(F)F)n2)cc1OC,4,i,1.1,4,3%,1.1
Cc1cccc(N(C)S(=O)(=O)c2ccc3[nH]cc(C(=O)N4CCOCC4)c(=O)c3c2)c1,0,i,2*,5,6%,1.1
COCCNC(=O)c1c(N)n(CCC2=CCCCC2)c2nc3ccccc3nc12,3,/,2.5*,16,2%,1
CCCCCOC(=O)c1ccccc1C(=O)O,7,i,1.1,12,6%,1
